Measurements as given in PubChem BioAssay (NCI).
About 83,000 compounds went through this panel and 20% of them were active in at least one assay; those are over-represented in the sample as a whole.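 In brief: 96-well plates, 48 h treatment, single concentration, percent growth endpoint.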 Activity calls are given as the source filed them. Rule for the calls: active = growth percent below 10; inactive = the rest.

System: SF-295 CNS
Assay: NCI-60 one-dose screen, 48 h (100 = growth as untreated, 0 = no growth, -100 = all killed)
Details: 10 µM

Row | SMILES | growth
1 | COc1ccc(-c2nn(-c3cccc(NC(=O)c4ccc(N5CCOCC5)c(C(F)(F)F)c4)c3)cc2-c2ccncc2)cc1Cl | 9.97% (active)
2 | CN1CC[C@@H](c2c(O)cc(O)c3c(=O)cc(-c4ccccc4Cl)oc23)[C@@H](O)C1 | 7.54% (active)
3 | Nc1nc(-c2ccccc2Cl)cc(-c2ccc(Cl)cc2Cl)n1 | 38.7% (inactive)
4 | Cc1[nH]nc2c1C(c1cnn(C)c1)C(C#N)=C(N)O2 (stereo not drawn) | 105% (inactive)
5 | O=C(N/N=C/c1cc2ccccc2c2ccccc12)c1cc(O)c(O)c(O)c1 | 88.8% (inactive)
6 | Cc1ccc(N=Nc2c(N)nc(N)[nH]c2=O)cc1C | 112% (inactive)
7 | CCCCCCCCCCCCCCCC(=O)OC1[C@@H](OC(=O)CCCCCCCCCCCCCCC)[C@@H](C(=O)N[C@@H](CCCCN)C(=O)OC)O[C@H]1n1cnc2c(=O)[nH]c(NC(=O)C(C)C)nc21 (stereo partly drawn) | 108% (inactive)
8 | Cc1cc(=O)n2nnc3c4ccccc4ccc3n12 | 104% (inactive)
9 | CN(Cc1ccccc1)Cc1ccc([N+](=O)[O-])cc1I | 104% (inactive)
10 | COc1ccc(-c2nsc3c2NC(=O)CC3c2ccc(F)cc2)cc1 (stereo not drawn) | 37.5% (inactive)
11 | COc1ccc(N2C(=O)C3c4[nH]c5ccc(OCc6ccccc6)cc5c4C4CCC(C(C)C)CC4C3C2=O)cc1 (stereo not drawn) | 114% (inactive)
12 | C#Cc1ccc(-n2c(/C=C/c3ccc(O)c(OC)c3)nc3ncccc3c2=O)cc1 | 104% (inactive)
13 | CCCCCCN1CCN(Cc2ccc(N(CC)CC)cc2)C(=O)C1=O | 11.8% (inactive)
14 | CC(C)N(CCNc1nc(C(Cl)(Cl)Cl)nc2cc(Cl)ccc12)C(C)C | -64.9% (active)
15 | COc1ccc(-c2nn(-c3cccc(NC(=O)Nc4cc(C(F)(F)F)cc(C(F)(F)F)c4)c3)cc2-c2ccncc2)cc1Cl | -1.97% (active)
16 | CCOC(=O)N1C/C(=C/c2ccc(Cl)cc2)C(=O)/C(=C/c2ccc(Cl)cc2)C1 | 44.2% (inactive)
17 | O=C1Nc2ccccc2C1=NC1CCCCC1 | 98.3% (inactive)
18 | O=C(N/N=C\c1cc(Cl)ccc1[N+](=O)[O-])c1ccco1 | 108% (inactive)
19 | Cc1c(Cl)cccc1NC(=O)c1sc2nc3c(cc2c1N)C(=O)CCC3 | -8.15% (active)
20 | O=C(O)c1ccc(P(=O)(O)O)c([N+](=O)[O-])c1 | 99.2% (inactive)

Row | SMILES | growth
21 | O=C1N=NC2=C1c1c3ccccc3c(O)n1CC2 | 99.4% (inactive)
22 | COc1cc2cc3c(nc2cc1OC)CCN3Cc1ccc(NC(=O)Nc2ccc(F)cc2F)cc1 | 76.9% (inactive)
23 | Nc1c(C(=O)Nc2cccc(F)c2)sc2nc3c(cc12)C(=O)CCC3 | 7.23% (active)
24 | O=C1/C(=C\c2ccc(F)cc2)CN(C(=O)c2ccc([N+](=O)[O-])cc2)C/C1=C\c1ccc(F)cc1 | 10.4% (inactive)
25 | Nc1c(C(=O)Nc2ccccc2)sc2nc3c(cc12)CCCC3 | 5.09% (active)
26 | CN(C)C=Nc1cc(Cl)ccc1Cl | 97% (inactive)
27 | Nc1c(C(=O)Nc2cccc(Br)c2)sc2nc3c(cc12)C(O)CCC3 (stereo not drawn) | 33.9% (inactive)
28 | O=C(Nc1nc2ccccc2s1)Nc1ccc([N+](=O)[O-])cc1Cl | 67.8% (inactive)
29 | COc1ccc([N+](=O)[O-])c(C(=O)O)c1 | 88.7% (inactive)
30 | COc1cc(OC)cc(-c2cncn2-c2ccc(-c3nc4cc(OC)cc(OC)c4s3)cc2)c1 | -22% (active)
31 | CC[C@H](C)C(=O)O[C@H]1CCC=C2C=C[C@H](C)C(CCC3C[C@@H](O)CC(=O)O3)[C@H]21 (stereo partly drawn) | 8.14% (active)
32 | CCOC(=O)C1(CC(C)C)CCOC1=O (stereo not drawn) | 99.5% (inactive)
33 | O=C(CCCCC(=O)Nc1ccc2c(c1)/C(=C/c1ccc[nH]1)C(=O)N2)NO | 102% (inactive)
34 | COc1ccc(S(=O)(=O)Nc2c(/C=C\c3cc(OC)c(OC)c(OC)c3)ccc(OC)c2O)cc1 | 3.31% (active)
35 | CC1=C(N2CCOCC2)C(N2CCOCC2)=C(C)C(=O)C1=O | 97.2% (inactive)
36 | c1ccc([I+]c2ccccc2)cc1 | 81% (inactive)
37 | CCOCC(=O)C(C#N)c1ccc(Cl)c(Cl)c1 (stereo not drawn) | 89.3% (inactive)
38 | O=C1c2ccc3c4c(ccc(c24)C(=O)N1CCNCc1ccccc1)C(=O)N(CCNCc1ccccc1)C3=O | -28.2% (active)
39 | COc1cc(C(=O)N2CCN(c3ccccc3OC)CC2)c(N)cc1OCCCN1CCN(c2ccccc2OC)CC1 | 96.9% (inactive)

System: SF-539 CNS
Assay: as above
Details: 10 µM

Row | SMILES | growth
40 | COc1ccc(-c2nn(-c3cccc(NC(=O)c4ccc(N5CCOCC5)c(C(F)(F)F)c4)c3)cc2-c2ccncc2)cc1Cl | 41% (inactive)
41 | CN1CC[C@@H](c2c(O)cc(O)c3c(=O)cc(-c4ccccc4Cl)oc23)[C@@H](O)C1 | -31.3% (active)
42 | Nc1nc(-c2ccccc2Cl)cc(-c2ccc(Cl)cc2Cl)n1 | 72.2% (inactive)
43 | Cc1[nH]nc2c1C(c1cnn(C)c1)C(C#N)=C(N)O2 (stereo not drawn) | 99.3% (inactive)
44 | O=C(N/N=C/c1cc2ccccc2c2ccccc12)c1cc(O)c(O)c(O)c1 | 50% (inactive)
45 | Cc1ccc(N=Nc2c(N)nc(N)[nH]c2=O)cc1C | 102% (inactive)
46 | CCCCCCCCCCCCCCCC(=O)OC1[C@@H](OC(=O)CCCCCCCCCCCCCCC)[C@@H](C(=O)N[C@@H](CCCCN)C(=O)OC)O[C@H]1n1cnc2c(=O)[nH]c(NC(=O)C(C)C)nc21 (stereo partly drawn) | 103% (inactive)
47 | Cc1cc(=O)n2nnc3c4ccccc4ccc3n12 | 82.3% (inactive)
48 | CN(Cc1ccccc1)Cc1ccc([N+](=O)[O-])cc1I | 100% (inactive)
49 | COc1ccc(-c2nsc3c2NC(=O)CC3c2ccc(F)cc2)cc1 (stereo not drawn) | 43.9% (inactive)
50 | COc1ccc(N2C(=O)C3c4[nH]c5ccc(OCc6ccccc6)cc5c4C4CCC(C(C)C)CC4C3C2=O)cc1 (stereo not drawn) | 118% (inactive)
51 | C#Cc1ccc(-n2c(/C=C/c3ccc(O)c(OC)c3)nc3ncccc3c2=O)cc1 | 97.2% (inactive)
52 | CCCCCCN1CCN(Cc2ccc(N(CC)CC)cc2)C(=O)C1=O | -1.86% (active)
53 | CC(C)N(CCNc1nc(C(Cl)(Cl)Cl)nc2cc(Cl)ccc12)C(C)C | -33.7% (active)
54 | COc1ccc(-c2nn(-c3cccc(NC(=O)Nc4cc(C(F)(F)F)cc(C(F)(F)F)c4)c3)cc2-c2ccncc2)cc1Cl | -42.9% (active)
55 | CCOC(=O)N1C/C(=C/c2ccc(Cl)cc2)C(=O)/C(=C/c2ccc(Cl)cc2)C1 | 98% (inactive)
56 | O=C1Nc2ccccc2C1=NC1CCCCC1 | 99.7% (inactive)
57 | O=C(N/N=C\c1cc(Cl)ccc1[N+](=O)[O-])c1ccco1 | 92.4% (inactive)
58 | Cc1c(Cl)cccc1NC(=O)c1sc2nc3c(cc2c1N)C(=O)CCC3 | -40.7% (active)
59 | O=C(O)c1ccc(P(=O)(O)O)c([N+](=O)[O-])c1 | 104% (inactive)

Row | SMILES | growth
60 | O=C1N=NC2=C1c1c3ccccc3c(O)n1CC2 | 94.9% (inactive)
61 | COc1cc2cc3c(nc2cc1OC)CCN3Cc1ccc(NC(=O)Nc2ccc(F)cc2F)cc1 | 97.8% (inactive)
62 | Nc1c(C(=O)Nc2cccc(F)c2)sc2nc3c(cc12)C(=O)CCC3 | -17.4% (active)
63 | O=C1/C(=C\c2ccc(F)cc2)CN(C(=O)c2ccc([N+](=O)[O-])cc2)C/C1=C\c1ccc(F)cc1 | 58% (inactive)
64 | Nc1c(C(=O)Nc2ccccc2)sc2nc3c(cc12)CCCC3 | -3.86% (active)
65 | CN(C)C=Nc1cc(Cl)ccc1Cl | 111% (inactive)
66 | Nc1c(C(=O)Nc2cccc(Br)c2)sc2nc3c(cc12)C(O)CCC3 (stereo not drawn) | -21.2% (active)
67 | O=C(Nc1nc2ccccc2s1)Nc1ccc([N+](=O)[O-])cc1Cl | -48.5% (active)
68 | COc1ccc([N+](=O)[O-])c(C(=O)O)c1 | 98.7% (inactive)
69 | COc1cc(OC)cc(-c2cncn2-c2ccc(-c3nc4cc(OC)cc(OC)c4s3)cc2)c1 | 62.6% (inactive)
70 | CC[C@H](C)C(=O)O[C@H]1CCC=C2C=C[C@H](C)C(CCC3C[C@@H](O)CC(=O)O3)[C@H]21 (stereo partly drawn) | 85.8% (inactive)
71 | CCOC(=O)C1(CC(C)C)CCOC1=O (stereo not drawn) | 97.7% (inactive)
72 | O=C(CCCCC(=O)Nc1ccc2c(c1)/C(=C/c1ccc[nH]1)C(=O)N2)NO | 81.1% (inactive)
73 | COc1ccc(S(=O)(=O)Nc2c(/C=C\c3cc(OC)c(OC)c(OC)c3)ccc(OC)c2O)cc1 | -28.9% (active)
74 | CC1=C(N2CCOCC2)C(N2CCOCC2)=C(C)C(=O)C1=O | 103% (inactive)
75 | c1ccc([I+]c2ccccc2)cc1 | 68.9% (inactive)
76 | CCOCC(=O)C(C#N)c1ccc(Cl)c(Cl)c1 (stereo not drawn) | 94.8% (inactive)
77 | O=C1c2ccc3c4c(ccc(c24)C(=O)N1CCNCc1ccccc1)C(=O)N(CCNCc1ccccc1)C3=O | -54.2% (active)
78 | COc1cc(C(=O)N2CCN(c3ccccc3OC)CC2)c(N)cc1OCCCN1CCN(c2ccccc2OC)CC1 | 89.9% (inactive)
